Drawing on PubChem BioAssay (EPA / NIEHS), this text covers outcome for 40 compounds.

Results filed as inconclusive are left out. Activity calls are given as the source filed them. How the source made its calls: active means hit-call score of the fitted dose curve at least 0.9, where 1 is the maximum; inconclusive means response in the unintended direction; inactive means score below 0.9.

Sequence of human Vitamin D Receptor (VDR), VDR (gene 7421) (P11473 whole entry, looked up): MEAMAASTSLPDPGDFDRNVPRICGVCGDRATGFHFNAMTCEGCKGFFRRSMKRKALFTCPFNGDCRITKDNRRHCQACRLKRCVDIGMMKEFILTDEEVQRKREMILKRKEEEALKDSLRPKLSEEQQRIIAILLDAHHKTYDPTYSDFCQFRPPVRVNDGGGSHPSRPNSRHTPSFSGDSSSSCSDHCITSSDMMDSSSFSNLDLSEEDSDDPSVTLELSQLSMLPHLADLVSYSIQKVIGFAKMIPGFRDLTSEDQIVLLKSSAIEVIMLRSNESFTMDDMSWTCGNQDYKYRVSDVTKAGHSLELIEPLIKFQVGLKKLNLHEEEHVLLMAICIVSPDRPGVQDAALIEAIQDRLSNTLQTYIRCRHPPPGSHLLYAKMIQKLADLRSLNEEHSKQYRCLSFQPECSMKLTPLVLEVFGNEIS

This test deals with human Vitamin D Receptor (VDR), VDR (gene 7421) (UniProt P11473). Briefly: ATG_VDR_TRANS: Attagene TRANS-FACTORIAL HepG2 Assay for human Vitamin D Receptor (VDR) (AID 2283022). How it is done:
ATG_TRANS is a cell-based, multiplexed-readout assay that uses HepG2, a human liver cell line, with measurements taken at 24 hours after chemical dosing in a 24-well plate.ATG_VDR_TRANS is one of 30 assay component(s) measured or calculated from the ATG_TRANS assay. It is designed to make measurements of mRNA induction, a form of inducible reporter, as detected with fluorescence intensity signals by Reverse transcription polymerase chain reaction (RT-PCR) and Capillary electrophoresis technology.Data from the assay component ATG_VDR_TRANS was analyzed into 1 assay endpoint. This assay endpoint, ATG_VDR_TRANS, was analyzed in the positive analysis fitting direction relative to DMSO as the negative control and baseline of activity. Using a type of inducible reporter, measures of mRNA for gain-of-signal activity can be used to understand the reporter gene at the transcription factor-level as they relate to the gene VDR. Furthermore, this assay endpoint can be referred to as a primary readout, because this assay has produced multiple assay endpoints where this one serves a reporter gene function. To generalize the intended target to other relatable targets, this assay endpoint is annotated to the nuclear receptor intended target family, where the subfamily is non-steroidal.
Human liver HepG2 cells are transiently transfected with multiple reporter transcription units (MRTUs) in 6-well plates using FuGene 6 reagent (Roche; 3 ml FuGene/1 mg DNA). The MRTU constructs are regulated by a cis-regulating element (promoter). […] A major difference between the CIS and TRANS system is that in CIS activities of endogenous TFs are measured, whereas the TRANS assay evaluates changes in activities of exogenous, chimeric NR-Gal4 proteins. […] At the end of 24 hour incubation, total RNA was isolated using TriZol reagent (Invitrogen). The isolated RNA is then reverse-transcribed using oligo(dT) primer and Mo-MLV reverse transcriptase (Invitrogen) with DNAse I (Ambion) treatment for 30 min. The one-tenth of the produced cDNA was amplified by PCR using Taq DNA polymerase (Invitrogen) and two reporter sequence-specific primers. The PCR products were fluorescently labeled by primer extension with 6-arboxyfluorescein (6-FAM) 5'-labeled reporter sequence-specific primer (2 min at 95 C, 20 s at 68 C and 10 min at 72 C) and these products were digested with 5U of HpaI (New England Biolabs) for 2h at 37 C. The fragments were purified using Qiaquick PCR columns (Qiagen), analyzed on an ABI 3130xL genetic analyzer (Applied Biosystems) with peak positions identified by using a set of X-rhodamine (ROX)-labeled MapMarker1000 molecular weight standards (BioVentures). The raw capillary electrophoresis data was processed using Attagraph software (Attagene).
Consider `OCCCO`, for which the compound was classed as inactive.

`COC(=O)c1ccc(C(=O)OC)cc1`: the call was inactive.

As to `COC(=O)C(C)Oc1ccc(Oc2ncc(C(F)(F)F)cc2Cl)cc1` (stereo not given), the compound was classed as inactive.

On to `CCCCCCCCCCOC(=O)c1ccccc1C(=O)OCCCCCCCC`, for which the compound was classed as inactive.

Take `O=S(=O)(O)CCCN1CCOCC1`: the compound was called inactive.

Take `N#CCCNCCC#N`: the outcome was inactive.

`Cc1cccc(C)c1`: the result was inactive.

As for `C[C@]12CC[C@@H]3c4ccc(O)cc4CC[C@H]3[C@@H]1CC[C@@H]2O`, the compound was classed as inactive.

As to `OCC=Cc1ccccc1`, the compound was called inactive.

Regarding `CCOC(=O)CC(C)C`, the compound was classed as inactive.

Consider `CCCCCCCOC(C)=O`, for which the result was inactive.

Take `C=CC(O)CCCCC` (stereo not given): the compound was classed as inactive.

For the compound `CC(C)(C)c1ccc(S)cc1`, the call was inactive.

For the compound `CCCCCCCCSCc1cc(C)c(O)c(CSCCCCCCCC)c1`, the compound was called inactive.

In the case of `CCCCCC(=O)O[C@]1(C(C)=O)CC[C@H]2[C@@H]3CCC4=CC(=O)CC[C@]4(C)[C@H]3CC[C@@]21C`, the outcome was inactive.

Take `CCC(CC)CO`: the compound was called inactive.

With `C=C(C)C(=O)OCCOCCOC(=O)C(=C)C`, the outcome was inactive.

As for `NC(=O)c1cccnc1`, the compound was called inactive.

Regarding `CC(C)(C)C1CCC(O)CC1` (stereo not given), the compound was called inactive.

Consider `CCCCCCCC(=O)N(C)C`, for which the compound was called inactive.

On to `c1ccc(OCCOc2ccccc2)cc1`, for which the compound was called inactive.

For the compound `CC1=C(C=O)C(C)(C)CCC1`, the compound was classed as inactive.

Regarding `C=COCC1CCC(COC=C)CC1` (stereo not given), the call was inactive.

On to `CC/C=C\CCOC(=O)C(C)C`, for which the result was inactive.

As to `CC(C)COC(=O)c1ccccc1O`, the outcome was inactive.

For the compound `CCCCCCCCCC(=O)OCC`, the compound was classed as inactive.

Take `CCNC(=S)NCC`: the result was inactive.

With `C/C=C(\C)C(=O)OC/C=C(\C)CCC=C(C)C`, the compound was classed as inactive.

As to `CC(=O)C1C(=O)C=C(C)OC1=O` (stereo not given), the outcome was inactive.

Turning to `CCCCOCCOC(=O)c1ccccc1C(=O)OCCOCCCC`, the outcome was inactive.

Take `CC1=CC[C@@H]2C[C@H]1C2(C)C`: the compound was called inactive.

`Cc1ccc(C(C)(C)O)cc1`: the result was inactive.

Take `CC(=O)CC(=O)N(C)C`: the result was inactive.

As for `C=C1CC/C=C(\C)CC[C@@H]2[C@@H]1CC2(C)C`, the compound was called inactive.

With `C=CC(C)(CCC=C(C)C)OC(=O)CC` (stereo not given), the result was inactive.

Consider `C=C(C)C(=O)OCCC(C)OC(=O)C(=C)C` (stereo not given), for which the call was inactive.

On to `CCCC1CCOC(C)S1` (stereo not given), for which the compound was called inactive.

Regarding `CCCCCCCCOC(C)=O`, the outcome was inactive.

As to `C=CC(C)CCCC(C)(C)O` (stereo not given), the compound was called inactive.

For the compound `CCOC(=O)C=Cc1ccccc1`, the result was inactive.
